Data as given in PubChem BioAssay (NCI).
The panel holds about 79,000 compounds, 15% with a hit somewhere; the sample as a whole holds those more often. The source made the active and inactive calls. Cut-off read from the data, not from the text of the source: active = growth inhibition above about 70%; inactive = the rest.

Key:
[1] = NCI Yeast Anticancer Drug Screen. Data for the rad52 strain (AID 147);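 note: 0% = growth of vehicle-treated control cultures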; conditions: S. cerevisiae rad52 mutant growth inhibition, active compounds read high
Method in brief: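 Yeast strain carrying a DNA damage repair alteration was exposed to test compounds. Growth inhibition was measured relative to vehicle-treated controls.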

[2] = NCI Yeast Anticancer Drug Screen. Data for the rad50EPP+ strain (AID 151);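 note: 0% = growth of vehicle-treated control cultures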; conditions: S. cerevisiae rad50 mutant strain, active compounds read high
Method in brief: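 Yeast strain carrying rad50 alteration (rad50EPP+) exposed to compounds; growth inhibition measured relative to vehicle-treated controls.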

[3] = NCI Yeast Anticancer Drug Screen. Data for the mgt1 strain (AID 153); conditions: S. cerevisiae mgt1 mutant growth inhibition, active compounds read high
Method in brief: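 Yeast mgt1 strain (DNA repair/cell-cycle alteration panel) exposed to compounds; growth inhibition measured relative to vehicle-treated controls.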

[4] = NCI Yeast Anticancer Drug Screen. Data for the rad50 strain (AID 155);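 note: 0% = growth of vehicle-only cultures of the same strain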; conditions: S. cerevisiae rad50 strain growth inhibition, active compounds read high
Method in brief: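 Yeast carrying a defined DNA repair defect were exposed to test compounds, and growth was compared with vehicle-treated controls to give percent inhibition.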

[5] = NCI Yeast Anticancer Drug Screen. Data for the mec2-1 strain (AID 157); conditions: S. cerevisiae mec2-1 strain, active compounds read high
Method in brief: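 mec2-1 yeast strain, carrying an alteration in DNA damage repair or cell cycle control, was exposed to compounds; growth inhibition was measured relative to vehicle-treated controls.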

[6] = NCI Yeast Anticancer Drug Screen. Data for the rad14 strain (AID 159);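 note: 0% = growth of vehicle-treated control cultures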; conditions: S. cerevisiae rad14 strain growth inhibition, active compounds read high
Method in brief: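 Yeast cells carrying a defined DNA-repair defect were exposed to compounds, and growth inhibition was calculated relative to vehicle-treated control cultures.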

[7] = NCI Yeast Anticancer Drug Screen. Data for the sgs1 mgt1 strain (AID 161);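 note: 0% = growth of cultures given vehicle only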; conditions: S. cerevisiae sgs1 mgt1 strain, active compounds read high
Method in brief: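 This yeast growth screen uses a strain with defined DNA-repair lesions; compound-treated growth is compared with vehicle-treated growth.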

[8] = NCI Yeast Anticancer Drug Screen. Data for the CLN2oe strain (AID 163);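 note: 0% = growth of vehicle-only control cultures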; conditions: S. cerevisiae CLN2oe strain, active compounds read high
Method in brief: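 Yeast cells carrying a defined cell-cycle control alteration were exposed to test compounds. Growth inhibition was scored against vehicle-treated control cultures.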

[9] = NCI Yeast Anticancer Drug Screen. Data for the cln2 rad14 strain (AID 165);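 note: 0% = growth equal to vehicle treated cultures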; conditions: S. cerevisiae cln2 rad14 strain, active compounds read high
Method in brief: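 Yeast carrying cln2 and rad14 alterations (cell cycle control and DNA damage repair) were exposed to compounds. Growth inhibition was measured against vehicle-treated controls.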

[10] = NCI Yeast Anticancer Drug Screen. Data for the bub3 strain (AID 167); conditions: S. cerevisiae bub3 mutant strain, active compounds read high
Method in brief: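 Compounds were applied to a genetically altered yeast strain carrying a cell-cycle control defect. Growth inhibition was scored against vehicle-treated controls.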

[11] = NCI Yeast Anticancer Drug Screen. Data for the wt2 strain (AID 169);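 note: 0% = growth of vehicle-treated yeast cultures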; conditions: S. cerevisiae wt2 strain growth inhibition, active compounds read high
Method in brief: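 Yeast cells were exposed to test compounds, and growth inhibition was measured relative to vehicle-treated controls.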

[12] = NCI Yeast Anticancer Drug Screen. Data for the mlh1 strain (AID 171);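 note: 0% = growth of vehicle-treated control cultures of the same strain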; conditions: S. cerevisiae mlh1 strain growth inhibition, active compounds read high
Method in brief: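 Yeast carrying a defined genetic alteration in DNA damage repair or cell cycle control were exposed to test compounds. Growth inhibition was measured relative to vehicle-treated controls.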

[13] = NCI Yeast Anticancer Drug Screen. Data for the sgs1 strain (AID 173);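 note: 0% = growth of vehicle-only control cultures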; conditions: S. cerevisiae sgs1 mutant, active compounds read high
Method in brief: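 Yeast mutant strains carrying defined defects in DNA damage repair or cell cycle control were exposed to test compounds. Growth inhibition was scored against vehicle-treated controls.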

[14] = NCI Yeast Anticancer Drug Screen. Data for the mlh1 rad18 strain (AID 175); conditions: S. cerevisiae mlh1 rad18 strain growth inhibition, active compounds read high
Method in brief: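 Growth inhibition of the yeast strain was measured after compound exposure and expressed relative to vehicle-treated controls. The strain carries defined defects in DNA damage repair.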

[15] = NCI Yeast Anticancer Drug Screen. Data for the rad18 strain (AID 177); conditions: S. cerevisiae rad18 mutant growth inhibition, active compounds read high
Method in brief: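 Yeast carrying a defined DNA damage repair alteration were exposed to compounds. Growth inhibition was expressed relative to vehicle-treated controls.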

[16] = at 5.0 µM (retest, dose inferred, filed as 0.5)
[17] = at 50.0 µM (retest, dose inferred, filed as 5.0)

Measured: growth inhibition

Nc1cc2c(cc1N)-c1ccccc1C2=O
inactive: [1]; at 1.2 µM -3% | [1]; at 3.7 µM -3% | [1]; at 11.0 µM 2% | [1]; at 33.0 µM 23% | [2]; at 1.2 µM 1% | [2]; at 3.7 µM 9% | [2]; at 11.0 µM 18% | [2]; at 33.0 µM 31% | [3]; at 1.2 µM -3% | [3]; at 3.7 µM -2% | [3]; at 11.0 µM -2% | [3]; at 33.0 µM 1% | [4]; at 1.2 µM 0% | [4]; at 3.7 µM -57% | [4]; [16] 4% | [4]; at 11.0 µM 19% | [4]; at 33.0 µM 37% | [4]; [17] 67% | [5]; at 1.2 µM -2% | [5]; at 3.7 µM -4% | [5]; [16] 0% | [5]; at 11.0 µM -1% | [5]; at 33.0 µM 9% | [5]; [17] 23% | [5]; at 50.0 µM 39% | [6]; at 1.2 µM -1% | [6]; at 3.7 µM 3% | [6]; at 11.0 µM 8% | [6]; at 33.0 µM 26% | [7]; [16] -8% | [7]; [17] 17% | [7]; at 50.0 µM -11.9% | [8]; at 1.2 µM -3% | [8]; at 3.7 µM 0% | [8]; at 11.0 µM 2% | [8]; at 33.0 µM 2% | [8]; at 100.0 µM 13% | [9]; [16] -10% | [9]; [17] 15% | [9]; at 50.0 µM -0.1% | [10]; at 1.2 µM -2% | [10]; at 3.7 µM 1% | [10]; [16] 0% | [10]; at 11.0 µM 0% | [10]; at 33.0 µM 4% | [10]; [17] 49% | [10]; at 50.0 µM 45.1% | [10]; at 100.0 µM 65% | [11]; at 1.2 µM -3% | [11]; at 3.7 µM 6% | [11]; at 11.0 µM -2% | [11]; at 33.0 µM 1% | [11]; at 100.0 µM 41% | [12]; at 1.2 µM -1% | [12]; at 3.7 µM -2% | [12]; at 11.0 µM -2% | [12]; at 33.0 µM 2% | [13]; at 1.2 µM -3% | [13]; at 3.7 µM -3% | [13]; at 11.0 µM -1% | [13]; at 33.0 µM 6% | [14]; [16] 0% | [14]; [17] 57% | [14]; at 50.0 µM 68.7% | [15]; at 1.2 µM -3% | [15]; at 3.7 µM 1% | [15]; at 11.0 µM 5% | [15]; at 33.0 µM 21%
active: [1]; at 100.0 µM 87% | [2]; at 100.0 µM 70% | [3]; at 100.0 µM 95% | [4]; at 50.0 µM 71.4% | [4]; at 100.0 µM 92% | [5]; at 100.0 µM 70% | [6]; at 100.0 µM 97% | [12]; at 100.0 µM 86% | [13]; at 100.0 µM 74% | [15]; at 100.0 µM 93%

CCCCCCCCCC(=O)N(CCC)CCC
active: [1]; at 100.0 µM 96% | [2]; at 100.0 µM 77% | [3]; at 100.0 µM 96% | [4]; [16] 97% | [4]; [17] 96% | [4]; at 50.0 µM 90.9% | [4]; at 100.0 µM 97% | [5]; [16] 97% | [5]; at 33.0 µM 73% | [5]; [17] 98% | [5]; at 50.0 µM 93.3% | [5]; at 100.0 µM 97% | [6]; at 100.0 µM 97% | [7]; at 50.0 µM 92.9% | [8]; at 100.0 µM 98% | [9]; at 50.0 µM 91.1% | [10]; [17] 73% | [10]; at 50.0 µM 92% | [10]; at 100.0 µM 97% | [11]; at 100.0 µM 97% | [12]; at 100.0 µM 96% | [13]; at 33.0 µM 73% | [13]; at 100.0 µM 98% | [14]; [16] 99% | [14]; [17] 99% | [14]; at 50.0 µM 90.3% | [15]; at 100.0 µM 98%
inactive: [1]; at 1.2 µM -11% | [1]; at 3.7 µM -15% | [1]; at 11.0 µM -19% | [1]; at 33.0 µM 42% | [2]; at 1.2 µM 1% | [2]; at 3.7 µM 9% | [2]; at 11.0 µM 11% | [2]; at 33.0 µM 43% | [3]; at 1.2 µM -14% | [3]; at 3.7 µM -20% | [3]; at 11.0 µM -25% | [3]; at 33.0 µM 0% | [4]; at 1.2 µM 2% | [4]; at 3.7 µM -8% | [4]; at 11.0 µM -2% | [4]; at 33.0 µM 48% | [5]; at 1.2 µM -4% | [5]; at 3.7 µM 1% | [5]; at 11.0 µM -15% | [6]; at 1.2 µM -9% | [6]; at 3.7 µM -6% | [6]; at 11.0 µM -15% | [6]; at 33.0 µM 29% | [7]; [16] -38% | [7]; [17] 56% | [8]; at 1.2 µM 3% | [8]; at 3.7 µM -2% | [8]; at 11.0 µM 0% | [8]; at 33.0 µM 45% | [9]; [16] 48% | [9]; [17] 65% | [10]; at 1.2 µM -29% | [10]; at 3.7 µM -27% | [10]; [16] -7% | [10]; at 11.0 µM -37% | [10]; at 33.0 µM 67% | [11]; at 1.2 µM -5% | [11]; at 3.7 µM -2% | [11]; at 11.0 µM -10% | [11]; at 33.0 µM 49% | [12]; at 1.2 µM 2% | [12]; at 3.7 µM -15% | [12]; at 11.0 µM -13% | [12]; at 33.0 µM 41% | [13]; at 1.2 µM -4% | [13]; at 3.7 µM -9% | [13]; at 11.0 µM -17% | [15]; at 1.2 µM 15% | [15]; at 3.7 µM 21% | [15]; at 11.0 µM 15% | [15]; at 33.0 µM 68%
